In PubChem BioAssay:

What follows are molecules tested on Fibrinogen (Alexa647-labelled) (assay: Alexa647-fibrinogen binding to printed small molecules – biochemical, small-molecule microarray, 635/667 nm fluorescence, artefact control for SMM control-protein annotation, profiling panel (AID 1131;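 further: z-score merges 667 nm fluorescence with per-spot signal-to-noise over triplicate slides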)). Conditions: fibrinogen-A647 binding fluorescence, higher = more signal.

Going from `COCCOC(=O)N1C(=O)[C@@]2(c3cc(C#CCNC(N)=O)ccc31)[C@H](C(=O)N1CCCCCCC1)[C@H]1C(=O)O[C@H](c3ccccc3)[C@H](c3ccccc3)N1[C@@H]2c1ccccc1OCCO` to `C=CCC(OC(C)=O)[C@@H]1[C@@H](N(Cc2ccc(-c3ccccc3)cc2)C(=O)c2ccc(-c3ccccc3)cc2)c2cc(OCCCO)ccc2N1C(=O)Cc1ccc(OC)cc1` (some centres undefined), the composite z-score falls from 0.47 to 0.466.

Compared with `C[C@H]1C2[C@H](Cc3ccccc3)NC(=O)[C@]23C(=O)N[C@H](Cc2ccccc2)C(=O)N[C@@H](Cc2ccccc2)C(=O)NC/C=C\C/C=C/C3[C@@H]2O[C@]12C` (some centres undefined), `CCOC(=O)C1=C[C@@H](c2ccccc2)N(S(=O)(=O)c2ccc(C)cc2)[C@H]1c1ccc(F)cc1` is higher in composite z-score: -1.84 for the first, 0.995 for the second.

Molecule `CC(C)[Si](OCCCNS(=O)(=O)c1ccc(Br)cc1)(C(C)C)C(C)C` has a composite z-score of 0.348.

The molecules below were run against Follistatin (Homo sapiens) (UniProt P19883) (assay: FST protein binding to printed compounds – biochemical, small-molecule microarray, 635/667 nm fluorescence, primary screen (AID 1132)). Conditions: 635 nm fluorescence, higher = more signal.
Sequence of Follistatin (Homo sapiens) (P19883 whole entry, looked up): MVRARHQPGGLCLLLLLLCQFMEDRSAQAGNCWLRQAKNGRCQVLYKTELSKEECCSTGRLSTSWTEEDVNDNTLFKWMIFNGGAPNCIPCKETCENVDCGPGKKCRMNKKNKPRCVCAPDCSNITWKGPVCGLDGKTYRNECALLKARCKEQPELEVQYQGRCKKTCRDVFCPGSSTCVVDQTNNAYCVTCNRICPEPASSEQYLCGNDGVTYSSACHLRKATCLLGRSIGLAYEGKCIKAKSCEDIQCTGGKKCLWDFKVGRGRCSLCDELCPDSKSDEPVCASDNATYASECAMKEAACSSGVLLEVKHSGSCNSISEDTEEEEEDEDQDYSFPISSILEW

Going from `Cc1ccc(S[C@]2(C(=O)NC3CC3)CC(=O)N(Cc3cc(C(F)(F)F)cc(C(F)(F)F)c3)[C@@H]2c2ccc(CO)cc2)cc1` to `CC(C)CNC(=O)[C@@]1(C)c2ccccc2C(=O)N(Cc2ccc(OC(F)(F)F)cc2)[C@H]1c1ccc(CO)cc1`, the composite z-score falls from 1.2 to -0.27.

Going from `O=C/C=C/c1ccccc1Cl` to `CO[C@H]1COC(=O)[C@@H](Cc2ccccc2)NC(=O)[C@@H](C)COC(=O)CC=C[C@@H]1C`, the composite z-score rises from 0.0323 to 1.24.

Compared with `COC(=O)[C@@]1(Cc2ccccc2N=[N+]=[N-])N=C(c2ccc(OCCCO)cc2)O[C@H]1c1ccccc1CN=[N+]=[N-]`, `C=CC[C@]1(C(=O)O)N=C(c2ccc(OCCCO)cc2)O[C@H]1c1ccccc1` is lower in composite z-score: 1.29 for the first, -0.367 for the second.

Compared with `COC(=O)C(CC#Cc1ccc2c(c1)[C@]1(C(=O)N2)[C@H](C(=O)N2CCCCCCC2)[C@H]2C(=O)O[C@H](c3ccccc3)[C@H](c3ccccc3)N2[C@@H]1c1ccc(O)cc1)C(=O)OC`, `CCOC(=O)C[C@H]1[C@H](OC(=O)c2ccccc2-c2ccccc2)[C@@H](NC(=O)C2CCCCC2)c2cc(OCCCO)ccc2N1C(=O)c1ccccc1` is higher in composite z-score: -0.408 for the first, 0.392 for the second.

Going from `C=CCC(OC(C)=O)[C@@H]1[C@@H](N(Cc2cccc3ccccc23)C(=O)c2ccc(C)cc2)c2cc(OCCCO)ccc2N1C(=O)c1ccc(-c2ccccc2)cc1` (some centres undefined) to `CCOC(=O)C[C@H]1[C@H](OC(=O)Cc2ccc3c(c2)OCO3)[C@@H](NC(=O)CC(C)C)c2cc(OCCCO)ccc2N1C(=O)c1ccccc1`, the composite z-score falls from 0.679 to 0.45.

First: O=C1OCC=C[C@H]2OC34C=CCN(Cc5ccccc5)C(=O)[C@H]3N(CCO)C(=O)[C@@H]4[C@@H]12 (some centres undefined)
Second: CO[C@H]1COC(=O)[C@@H](C)COC(=O)[C@H](Cc2ccccc2)NC(=O)CC=C[C@H]1C
The composite z-score of the first is lower: -0.0764 for the first, 0.932 for the second.

Compared with `CO[C@@H]1COC(=O)CC=C[C@@H](C)[C@H](OC)COC(=O)CC=C[C@H]1C`, `CO[C@@H]1COC(=O)CC=C[C@H](C)COC(=O)[C@H](Cc2ccccc2)NC(=O)CC=C[C@H]1C` is lower in composite z-score: 1.48 for the first, 0.997 for the second.

Compared with `CN(C)c1ccc(C(O)C2C=CC3C(=O)NC(=O)C3N2Nc2ccc(Cl)cc2Cl)cc1` (centres undefined), `C=C(C)[C@@H]1CC=C(C(O)C2C=CC3C(=O)NC(=O)C3N2Nc2ccccn2)CC1` (some centres undefined) is higher in composite z-score: 1.16 for the first, 1.58 for the second.

Going from `COc1ccc([Si](C)(C)[C@H]2[C@H](CCO)O[C@@]3(C(=O)N(Cc4ccccc4)c4ccc(N5C(=O)c6cccc7cccc5c67)cc43)[C@@H]2C)cc1` to `COC(=O)C1=C(C)N(Cc2ccccc2)c2c(C(=O)OC)c(C(=O)OC)c(C(=O)OC)c(=O)n2[C@@H]1c1ccccc1`, the composite z-score rises from -0.357 to 0.321.

Going from `CO[C@@H]1COC(=O)[C@H](COCc2ccccc2)NC(=O)CC=C[C@@H](C)[C@H](OC)COC(=O)[C@H](COCc2ccccc2)NC(=O)CC=C[C@H]1C` to `CO[C@@H]1COC(=O)[C@H](C)NC(=O)CC=C[C@@H](C)[C@H](NS(=O)(=O)c2ccc(C)cc2)COC(=O)CC=C[C@@H]1C`, the composite z-score falls from 0.59 to -0.268.

Compared with `CC/C=C/C(=O)N(C[C@@H]1CCCO1)[C@@H]1CC(C(=O)NCCO)=C[C@H](Oc2c(I)cc(CO)cc2OC)[C@H]1O`, `CC(=O)NCCCC[C@@H]1NC(=O)[C@@H]2C[C@H](C(=O)NCCCCCNC(=O)CS)[C@H](c3ccc(O)cc3)N2C1=O` is higher in composite z-score: -0.227 for the first, 1.44 for the second.

Going from `CCC1=C2CN(Cc3ccccc3Br)[C@@H]([C@@H](O)Cc3ccccc3)C2C=CCC1` (some centres undefined) to `CCCC=C(CCC)[C@@H](NC(=O)c1ccc(C(F)(F)F)cc1)c1ccccc1`, the composite z-score falls from 0.651 to 0.0643.
